# Source: PubChem BioAssay (EPA / NIEHS)
# Several values for one entry are separate records, joined by “and”; a condition that tells them apart may be missing. Equal values may be shown once. Activity calls are given as the source filed them. How the source made its calls: active means hit-call score of the fitted dose curve at least 0.9, where 1 is the maximum; inactive means score below 0.9.
# Columns and labels:
# [1] = read-out: Interleukin-6 (IL6), IL6 (gene 3569); test: BSK_CASM3C_IL6: BioMAP Diversity Plus: CASM3C Assay for Interleukin-6 (IL6) Biomarker Activity for (AID 2283040); conditions: primary human coronary artery smooth muscle cells; actives raise or lower the signal
# [2] = read-out: Tissue plasminogen activator (tPA), PLAT (gene 5327); test: BSK_BE3C_tPA: BioMAP Diversity Plus: BE3C Assay for Tissue plasminogen activator (tPA) Biomarker Activity (AID 2283041); conditions: primary human bronchial epithelial cells; actives raise or lower the signal;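 on outcome: tPA level quantified by ELISA one day after compound addition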
# Summary of the method: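 tPA measured by ELISA 24 h after dosing human primary bronchial epithelial cells (BE3C system). Changes in either direction were fitted against DMSO. Parallel cultures were stained with SRB to flag overt cytotoxicity.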
# [3] = read-out: Interleukin-8 (IL8), CXCL8 (gene 3576); test: BSK_CASM3C_IL8: BioMAP Diversity Plus: CASM3C Assay for Interleukin-8 (IL8) Biomarker Activity (AID 2283042); conditions: primary human coronary artery smooth muscle cells; actives raise or lower the signal;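 further: IL-8 protein level quantified by ELISA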
# [4] = read-out: Human Leukocyte Antigen - DR isotype (HLADR), HLA-DRA (gene 3122); test: BSK_CASM3C_HLADR: BioMAP Diversity Plus: CASM3C Assay for Human Leukocyte Antigen - DR isotype (HLADR) Biomarker Activity (AID 2283043); conditions: primary human coronary artery smooth muscle cells; actives raise or lower the signal;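 further: cell-surface HLA-DR protein level quantified by ELISA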
# [5] = read-out: Macrophage colony-stimulating factor (MCSF), CSF1 (gene 1435); test: BSK_CASM3C_MCSF: BioMAP Diversity Plus: CASM3C Assay for Macrophage colony-stimulating factor (MCSF) Biomarker Activity (AID 2283044); conditions: primary human coronary artery smooth muscle cells; actives raise or lower the signal;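 further: M-CSF protein amount quantified by ELISA after 24 h exposure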
# [6] = read-out: Low-density lipoprotein receptor (LDLR), LDLR (gene 3949); test: BSK_CASM3C_LDLR: BioMAP Diversity Plus: CASM3C Assay for Low-density lipoprotein receptor (LDLR) Biomarker Activity (AID 2283045); conditions: primary human coronary artery smooth muscle cells; actives raise or lower the signal;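 further: LDLR protein level on the cell surface quantified by ELISA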
# [7] = read-out: Monocyte Chemoattractant Protein-1 (MCP1), CCL2 (gene 6347); test: BSK_CASM3C_MCP1: BioMAP Diversity Plus: CASM3C Assay for Monocyte Chemoattractant Protein-1 (MCP1) Biomarker Activity (AID 2283046); conditions: primary human coronary artery smooth muscle cells; actives raise or lower the signal;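 further: MCP-1 level quantified by ELISA 24 h after dosing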
# [8] = BSK_CASM3C_Proliferation: Cell Proliferation Assessment in the BioMAP Diversity Plus: CASM3C Assay (AID 2283047); conditions: primary human coronary artery smooth muscle cells;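 further: sulforhodamine B total protein stain as relative cell number at 560 nm; sub-confluent cells exposed 48 h before staining; fitted both ways against DMSO so gain or loss of cell number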
# [9] = read-out: Monokine induced gamma interferon (MIG), CXCL9 (gene 4283); test: BSK_CASM3C_MIG: BioMAP Diversity Plus: CASM3C Assay for Monokine induced gamma interferon (MIG) Biomarker Activity (AID 2283048); conditions: primary human coronary artery smooth muscle cells; actives raise or lower the signal;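 further: MIG protein level measured by ELISA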
# [10] = read-out: serum amyloid A (SAA), SAA1 (gene 6288); test: BSK_CASM3C_SAA: BioMAP Diversity Plus: CASM3C Assay for serum amyloid A (SAA) Biomarker Activity (AID 2283049); conditions: primary human coronary artery smooth muscle cells; actives raise or lower the signal;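 further: SAA protein level quantified by ELISA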
structure (smiles),measurement,setting,value
CNC(=O)Oc1cccc(N=CN(C)C)c1,outcome,[1],inactive
same,outcome,[2],inactive
same,outcome,[3],inactive
same,outcome,[4],inactive
same,outcome,[5],inactive
same,outcome,[6],inactive
same,outcome,[7],inactive
same,outcome,[8],inactive
same,outcome,[9],inactive
same,outcome,[10],inactive
COP(=S)(OC)Oc1ccc(SC)c(C)c1,outcome,[1],inactive
same,outcome,[2],inactive
same,outcome,[3],inactive
same,outcome,[4],inactive
same,outcome,[5],inactive
same,outcome,[6],inactive
same,outcome,[7],inactive
same,outcome,[8],inactive
same,outcome,[9],inactive
same,outcome,[10],inactive
Oc1cc(Cl)ccc1Oc1ccc(Cl)cc1Cl,AC50,[2],20.4 µM (active) [middle of 4 runs]
same,AC50,[3],37.7 µM (active) [middle of 4 runs]
same,AC50,[4],29.4 µM (active) [middle of 4 runs]
same,AC50,[5],34 µM (active) [middle of 4 runs]
same,AC50,[6],30 µM (active) [middle of 4 runs]
same,AC50,[7],33.6 µM (active) and 37.7 µM (active) and 31.4 µM (active)
same,AC50,[8],17.6 µM (active) [middle of 4 runs]
same,AC50,[9],37.8 µM (active) [middle of 4 runs]
same,AC50,[10],32 µM (active) [middle of 4 runs]
CCOC1Oc2ccc(OS(C)(=O)=O)cc2C1(C)C (configuration not stated),outcome,[1],inactive
same,outcome,[2],inactive
same,outcome,[3],inactive
same,outcome,[4],inactive
same,outcome,[5],inactive
same,outcome,[6],inactive
same,outcome,[7],inactive
same,outcome,[8],inactive
same,outcome,[9],inactive
same,outcome,[10],inactive
COP(=S)(OC)Oc1ccc([N+](=O)[O-])cc1,outcome,[1],inactive
same,outcome,[2],inactive
same,outcome,[3],inactive
same,outcome,[4],inactive
same,outcome,[5],inactive
same,outcome,[6],inactive
same,AC50,[7],0.877 µM (active)
same,outcome,[8],inactive
same,outcome,[9],inactive
same,outcome,[10],inactive
O=C(NC(=O)c1c(F)cccc1F)Nc1ccc(OC(F)(F)C(F)OC(F)(F)F)c(Cl)c1 (configuration not stated),outcome,[1],inactive
same,outcome,[2],inactive
same,outcome,[3],inactive
same,outcome,[4],inactive
same,outcome,[5],inactive
same,outcome,[6],inactive
same,outcome,[7],inactive
same,outcome,[8],inactive
same,outcome,[9],inactive
same,outcome,[10],inactive
N#CN,outcome,[1],inactive
same,outcome,[2],inactive
same,outcome,[3],inactive
same,outcome,[4],inactive
same,outcome,[5],inactive
same,outcome,[6],inactive
same,outcome,[7],inactive
same,outcome,[8],inactive
same,outcome,[9],inactive
same,outcome,[10],inactive
CNC(=O)/C=C(\C)OP(=O)(OC)OC,outcome,[1],inactive
same,outcome,[2],inactive
same,outcome,[3],inactive
same,outcome,[4],inactive
same,outcome,[5],inactive
same,outcome,[6],inactive
same,outcome,[7],inactive
same,outcome,[8],inactive
same,outcome,[9],inactive
same,outcome,[10],inactive
CNC(=O)CSP(=S)(OC)OC,outcome,[1],inactive
same,outcome,[2],inactive
same,outcome,[3],inactive
same,outcome,[4],inactive
same,outcome,[5],inactive
same,outcome,[6],inactive
same,outcome,[7],inactive
same,outcome,[8],inactive
same,outcome,[9],inactive
same,outcome,[10],inactive
N#Cc1c(Cl)c(Cl)c(Cl)c(C#N)c1Cl,AC50,[1],3.56 µM (active)
same,AC50,[2],3.97 µM (active)
same,AC50,[3],3.36 µM (active)
same,AC50,[4],6.09 µM (active)
same,AC50,[5],3.31 µM (active)
same,outcome,[6],inactive
same,AC50,[7],3.56 µM (active)
same,AC50,[8],0.148 µM (active)
same,AC50,[9],2.14 µM (active)
same,AC50,[10],4.82 µM (active)
COC(=O)c1ccccc1S(=O)(=O)NC(=O)N(C)c1nc(C)nc(OC)n1,outcome,[1],inactive
same,outcome,[2],inactive
same,outcome,[3],inactive
same,outcome,[4],inactive
same,outcome,[5],inactive
same,outcome,[6],inactive
same,outcome,[7],inactive
same,outcome,[8],inactive
same,outcome,[9],inactive
same,outcome,[10],inactive
COP(=O)(OC)OC=C(Cl)Cl,outcome,[1],inactive
same,outcome,[2],inactive
same,outcome,[3],inactive
same,outcome,[4],inactive
same,outcome,[5],inactive
same,outcome,[6],inactive
same,outcome,[7],inactive
same,AC50,[8],8.32 µM (active)
same,outcome,[9],inactive
same,outcome,[10],inactive
CCC(C)Nc1c([N+](=O)[O-])cc(C(C)(C)C)cc1[N+](=O)[O-] (configuration not stated),outcome,[1],inactive
same,outcome,[2],inactive
same,outcome,[3],inactive
same,outcome,[4],inactive
same,outcome,[5],inactive
same,outcome,[6],inactive
same,outcome,[7],inactive
same,outcome,[8],inactive
same,outcome,[9],inactive
same,outcome,[10],inactive
Clc1ccccc1-c1nnc(-c2ccccc2Cl)nn1,outcome,[1],inactive
same,outcome,[2],inactive
same,outcome,[3],inactive
same,outcome,[4],inactive
same,outcome,[5],inactive
same,outcome,[6],inactive
same,outcome,[7],inactive
same,outcome,[9],inactive
same,outcome,[10],inactive
O=S1OCC2C(CO1)C1(Cl)C(Cl)=C(Cl)C2(Cl)C1(Cl)Cl (configuration not stated),outcome,[1],inactive
same,AC50,[2],21.5 µM (active)
same,AC50,[3],29.6 µM (active)
same,AC50,[4],32.5 µM (active)
same,AC50,[5],31.5 µM (active)
same,outcome,[6],inactive
same,AC50,[7],31.7 µM (active)
same,AC50,[8],32.7 µM (active)
same,AC50,[9],32.1 µM (active)
same,AC50,[10],32.7 µM (active)
CCc1ccc(C(=O)NN(C(=O)c2cc(C)cc(C)c2)C(C)(C)C)cc1,outcome,[1],inactive
same,outcome,[2],inactive
same,outcome,[3],inactive
same,outcome,[4],inactive
same,outcome,[5],inactive
same,outcome,[6],inactive
same,outcome,[7],inactive
same,AC50,[8],22.9 µM (active)
same,outcome,[9],inactive
same,outcome,[10],inactive
CC[C@H](C)[C@H]1O[C@]2(C=C[C@@H]1C)C[C@@H]1C[C@@H](C/C=C(\C)[C@@H](O[C@H]3C[C@H](OC)[C@@H](O[C@H]4C[C@H](OC)[C@@H](O)[C@H](C)O4)[C@H](C)O3)[C@@H](C)/C=C/C=C3\CO[C@@H]4[C@H](O)C(C)=C[C@@H](C(=O)O1)[C@]34O)O2 (tested in a mixture with another compound),AC50,[1],13.9 µM (active)
same,AC50,[2],5.27 µM (active)
same,AC50,[3],17.4 µM (active)
same,AC50,[4],9.73 µM (active)
same,AC50,[5],20 µM (active)
same,outcome,[6],inactive
same,AC50,[7],11.7 µM (active)
same,AC50,[8],6.85 µM (active)
same,AC50,[9],29.7 µM (active)
same,outcome,[10],inactive
CC(C)(C)C(O)C(Oc1ccc(Cl)cc1)n1cncn1 (configuration not stated),outcome,[1],inactive
same,outcome,[2],inactive
same,outcome,[3],inactive
same,outcome,[4],inactive
same,outcome,[5],inactive
same,outcome,[6],inactive
same,outcome,[7],inactive
same,outcome,[8],inactive
same,outcome,[9],inactive
same,outcome,[10],inactive
COc1cc(OC)nc(NC(=O)NS(=O)(=O)c2cc(NC=O)ccc2C(=O)N(C)C)n1,outcome,[1],inactive
same,outcome,[2],inactive
same,outcome,[3],inactive
same,outcome,[4],inactive
same,outcome,[5],inactive
same,outcome,[6],inactive
same,outcome,[7],inactive
same,outcome,[8],inactive
same,outcome,[9],inactive
same,outcome,[10],inactive
COC(=O)c1ccccc1CS(=O)(=O)NC(=O)Nc1nc(OC)cc(OC)n1,outcome,[1],inactive
same,outcome,[2],inactive
same,outcome,[3],inactive
same,outcome,[4],inactive
same,outcome,[5],inactive
same,outcome,[6],inactive
same,outcome,[7],inactive
same,outcome,[8],inactive
same,outcome,[9],inactive
same,outcome,[10],inactive
C#CCN1C(=O)COc2cc(F)c(N3C(=O)C4=C(CCCC4)C3=O)cc21,outcome,[1],inactive
same,outcome,[2],inactive
same,outcome,[3],inactive
same,outcome,[4],inactive
same,outcome,[5],inactive
same,outcome,[6],inactive
same,outcome,[7],inactive
same,outcome,[8],inactive
same,outcome,[9],inactive
same,outcome,[10],inactive
C[C@H]1[C@H](c2ccc(Cl)cc2)SC(=O)N1C(=O)NC1CCCCC1,AC50,[1],7.98 µM (active)
same,outcome,[2],inactive
same,outcome,[3],inactive
same,outcome,[4],inactive
same,outcome,[5],inactive
same,outcome,[6],inactive
same,outcome,[7],inactive
same,AC50,[8],20 µM (active)
same,outcome,[9],inactive
same,outcome,[10],inactive
COc1nn(CSP(=S)(OC)OC)c(=O)s1,outcome,[1],inactive
same,outcome,[2],inactive
same,outcome,[3],inactive
same,outcome,[4],inactive
same,outcome,[5],inactive
same,outcome,[6],inactive
same,outcome,[7],inactive
same,outcome,[8],inactive
same,outcome,[9],inactive
same,outcome,[10],inactive
CN1CSC(=S)N(C)C1,AC50,[1],16.4 µM (active)
same,outcome,[2],inactive
same,outcome,[3],inactive
same,outcome,[4],inactive
same,outcome,[6],inactive
same,outcome,[7],inactive
same,AC50,[8],14.5 µM (active)
same,outcome,[9],inactive
same,outcome,[10],inactive
CC1(c2ccc(Oc3ccccc3)cc2)OC(=O)N(Nc2ccccc2)C1=O (configuration not stated),outcome,[1],inactive
same,outcome,[2],inactive
same,outcome,[3],inactive
same,outcome,[4],inactive
same,outcome,[5],inactive
same,outcome,[6],inactive
same,outcome,[7],inactive
same,AC50,[8],13.7 µM (active)
same,outcome,[9],inactive
same,outcome,[10],inactive
CNC(=O)Oc1ccccc1OC(C)C,outcome,[1],inactive
same,outcome,[2],inactive
same,outcome,[3],inactive
same,outcome,[4],inactive
same,outcome,[5],inactive
same,outcome,[6],inactive
same,outcome,[7],inactive
same,outcome,[8],inactive
same,outcome,[9],inactive
same,outcome,[10],inactive
CCCN(CCC)c1c([N+](=O)[O-])cc(C(F)(F)F)cc1[N+](=O)[O-],outcome,[1],inactive
same,outcome,[2],inactive
same,outcome,[3],inactive
same,outcome,[4],inactive
same,outcome,[5],inactive
same,outcome,[6],inactive
same,outcome,[7],inactive
same,outcome,[8],inactive
same,outcome,[9],inactive
same,outcome,[10],inactive
